Experimental data taken from the supplement of paper PMC10338343.
± gives the standard deviation.

Each sequence was assayed on MILI (PIWIL2) piRISC loaded with L1MC piRNA (26 nt) (assay: pre-steady-state target cleavage rate (min^-1); guide: L1MC piRNA 5'p-UAACUAAAUACUAUGCAAGCUGUAGG; MIWI and MILI are mouse PIWI proteins and EfPiwi is from a freshwater sponge; tags in brackets are library labels; higher = faster piRNA-guided slicing of the target). Settings: auxiliary factor: 500 nM mouse GTSF1.
Summary of the method: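 The pre-steady-state cleavage rate was calculated from a burst-and-steady-state fit. Data came from Cleave-'n-Seq, in which […] transcribed, DNA-blocked target RNA library was mixed with 1 nM active affinity-purified piRISC carrying one synthetic guide, with or without 500 nM GTSF1 partner protein, in HEPES–potassium acetate buffer at 33 °C for 0–8 or 0–960 min. Uncleaved targets were sequenced and normalised to depth and to weakly complementary targets, three trials were pooled, and k3 was capped at 0.0001 min^-1.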
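Also: 1 nM active piRISC with 0.1 nM target library at 33 °C single turnover.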

Sequence	pre-steady-state target cleavage rate
UCCUGGAACAGCUUGCAUAGUAUUUUAGUUA	0.241 ± 0.02
UCCUCCUACAGCUUGCAUAGUAUUUACUUA	0.206 ± 0.039
UCCUGGAAGAGCUUGCAUUGUAUUUAGUUA	0.208 ± 0.011
UCCUGCUACAGGUUGCAUAGUAUUAAGUUA	0.208 ± 0.034
UCCUGGAUCAGGUUGCUUAGUAUUUAGUUA	0.189 ± 0.011
UCCUCCUACAGCUUGCAUAGUAUUUAGUCA	0.303 ± 0.025
UCCUGGAUGUGCUUGCAUAGUAUGUUAGUUA	0.0646 ± 0.012
UCCUGGUACACCUAGCAUAGUAUUUAGUUA	0.201 ± 0.044
UCCUGGAACAGCUUGCAUAGUACUUAGUUA	0.243 ± 0.018
UCCUGGUACAGGUAGCAUAGUAUUUAGUUA	0.21 ± 0.021
UCCUCCUACAGGAUGCAUAGUAUUUAGUAA	0.23 ± 0.017
UCCUGGAACAGCAUGCAUUGUAUUUAGUUA	0.204 ± 0.016
UCCUGGUACUGCUUGCAUUGUAUUUAGUUA	0.0791 ± 0.015
UCCUGCACAGCUUGCAUAGUAUUUAGUUA	0.317 ± 0.018
UCCUGCUUACAGCUUGCAUAGUAUUUAGUUA	0.451 ± 0.043
UCCUGCUUGAGCUUGCAUAGUAUUUAGUAA	0.172 ± 0.021
UCCUCCUUCAGCUUGCAUAGUAUAUAGUUA	0.216 ± 0.022
UCCUGGAUCAGCUUGCAUAGUAUUCAGUUA	0.179 ± 0.024
UCCUGGAUCAGCUUGCAUCGUAUUUAGUUA	0.0942 ± 0.012
UCCUCCUACAGGUUGCAUAGUAUAUAGUUA	0.219 ± 0.022

Sequence	pre-steady-state target cleavage rate
UCCUGGUACAGCUUGCAUAGUAUUAUGUUA	0.131 ± 0.032
UCCUGCUAGAGCUUGCAUAGUAUUAAGUUA	0.256 ± 0.033
UCCUCCUUCAGCUUGGAUAGUAUUUAGUUA	0.242 ± 0.015
UCCUGGUACAAGCUUGCAUAGUAUUUAGUUA	0.196 ± 0.024
UCCUGCUAGAGCUUGCAUAGUAUUUAGUUA	0.198 ± 0.017
UCCUCCUACAGGUAGCAUAGUAUUUAGUUA	0.273 ± 0.013
UCCUGGUACAGCUUGCAUAGUAUUUGAGUUA	0.178 ± 0.034
UCCUGGAUCAGCUUGCUUAGUAAUUAGUUA	0.212 ± 0.022
UCCUGGUACUGCUUGCUUAGUAUUUAGUUA	0.197 ± 0.015
UCCUGGAACUAGCUUGCAUAGUAUUUAGUUA	0.132 ± 0.021
UCCUGGAUCAAGCUUGCAUAGUAUUUAGUUA	0.237 ± 0.018
UCCUGCUACAGCCUGCAUAGUAUUUAGUUA	0.279 ± 0.025
UCCUGGAUCGAGCUUGCAUAGUAUUUAGUUA	0.201 ± 0.016
UCCUCCUACAGCUAGCAUUGUAUUUAGUUA	0.184 ± 0.013
UCCUGCUACAGCGUGCAUAGUAUUUAGUUA	0.296 ± 0.02
UCCUCCUACAGCAUGCAUAGUAUUUAGUAA	0.231 ± 0.019
UCCUCCUACACCUUGCAUAGUAUUUAGUUA	0.237 ± 0.025
UCCUGGAUGUCGAUUGCAUAGUAUUUAGUUA	0.09 ± 0.012
UCCUGCUACAGCUUGCAUAGUAUUUAUGUUA	0.182 ± 0.023
UCCUCCUACAGCUUGCAUAGUAUUUAAGUUA	0.214 ± 0.022
